For seven molecules, outcome and AC50 results are on record in PubChem BioAssay (EPA / NIEHS).

Assay [1] is described as follows: ATG_GLI_CIS: Attagene CIS-FACTORIAL HepG2 Assay for human Zinc Finger Protein GLI1 (AID 2282945). As to conditions: HepG2, Attagene cis-factorial reporter mRNA, GLI element; actives raise or lower the signal. A digest of the protocol:
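HepG2 cells transiently transfected with cis-promoter multiplexed reporter units report endogenous transcription factor activity. After 24 h chemical exposure, reporter mRNA was quantified by RT-PCR, 6-FAM labelling, HpaI digestion and capillary electrophoresis, with bidirectional fitting against DMSO.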

The nature of assay [2]: ATG_ISRE_CIS: Attagene CIS-FACTORIAL HepG2 Assay for human Interferon Regulatory Factor 1 (IRF1) binding to an Interferon-Stimulated Response Element (ISRE) (AID 2282948). The note with it: HepG2 ISRE cis-reporter (Attagene), mRNA transcription readout; actives raise or lower the signal. A digest of the protocol: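 Read-out: fluorescent RT-PCR products resolved by capillary electrophoresis, reporting endogenous transcription factor activity via ISRE-driven reporter mRNA in transfected HepG2 cells dosed for 24 h; gain or loss fitted relative to DMSO.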

Assay [3] can be described thus: ATG_M_32_CIS: Attagene CIS-FACTORIAL HepG2 Assay for M32 Transcription Factor (Internal Marker) (AID 2282949).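 Also: background control marker of the multiplexed CIS panel rather than a real target.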 As to conditions: HepG2 Attagene cis-factorial M32 reporter, mRNA; actives raise or lower the signal. The method in brief: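 Using DMSO as baseline, bidirectional curve fits were applied to reporter mRNA signals. These came from transiently transfected HepG2 cells exposed for 24 h, with RNA analysed by RT-PCR, FAM primer extension, HpaI digestion and CE.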

The target in assay [4] is Hypoxia-inducible factor 1-alpha (Homo sapiens) (UniProt Q16665). Description: ATG_HIF1a_CIS: Attagene CIS-FACTORIAL HepG2 Assay for human Hypoxia Inducible Factor 1 (HIF1A) (AID 2282951). As to conditions: HepG2 Attagene cis-factorial HIF1a reporter transcription; actives raise or lower the signal. A digest of the protocol:
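Endogenous-TF cis reporter readout, human HepG2 cells, 24 h incubation; mRNA detected via RT-PCR and capillary electrophoresis fluorescence; DMSO-normalised bidirectional fitting.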

The target in assay [5] is Hepatocyte nuclear factor 6 (Homo sapiens) (UniProt Q9UBC0). Briefly: ATG_HNF6_CIS: Attagene CIS-FACTORIAL HepG2 Assay for human Hepatocyte Nuclear Factor 6 (HNF6) (AID 2282952). The note with it: HepG2 Attagene cis-factorial HNF6 reporter transcription; actives raise or lower the signal. The method in brief:
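Endogenous factor activity read in transiently transfected HepG2 via promoter-regulated reporter transcripts. RNA harvested 24 h post-dosing, reverse-transcribed, PCR-amplified, FAM-labelled, HpaI-digested and resolved by capillary electrophoresis; fitted in both directions against DMSO.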

Assay [6] addresses Heat shock factor protein 1 (Homo sapiens) (UniProt Q00613). Briefly: ATG_HSE_CIS: Attagene CIS-FACTORIAL HepG2 Assay for human Heat Shock Transcription Factor 1 (HSE) (AID 2282953). The note with it: HepG2 HSE cis-reporter, Attagene RNA transcription; actives raise or lower the signal. The method in brief:
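Endogenous transcription factor activity in transiently transfected HepG2, read as reporter mRNA by RT-PCR with fluorescent capillary electrophoresis after 24 h. Gain or loss of signal fitted versus DMSO baseline.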

Assay [7] is described as follows: ATG_MRE_CIS: Attagene CIS-FACTORIAL HepG2 Assay for human Metal Responsive Element (MRE) (AID 2282954). As to conditions: HepG2 MRE cis-reporter transcription, Attagene multiplex; actives raise or lower the signal. The method in brief:
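Readout: capillary electrophoresis of 6-FAM-labelled, HpaI-digested RT-PCR reporter products. System: HepG2 cells carrying transient multiplexed cis reporters, dosed 24 h. Analysis: bidirectional fit, DMSO baseline.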

Assay [8] is described as follows: ATG_PXRE_CIS: Attagene CIS-FACTORIAL HepG2 Assay for human Pregnane X Receptor Element (PXRE) (AID 2282957). The note with it: HepG2 Attagene CIS-FACTORIAL PXRE reporter, mRNA; actives raise or lower the signal. A digest of the protocol:
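Reporter transcripts under endogenous PXR-responsive cis-regulation quantified from total RNA of transfected HepG2 cells 24 h post-dosing, via RT-PCR with fluorescent primer extension and capillary electrophoresis. Gain or loss of signal fitted against DMSO baseline.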

Assay [9] in a line: ATG_PPRE_CIS: Attagene CIS-FACTORIAL HepG2 Assay for human Peroxisome Proliferator-activated Response Element (PPRE) (AID 2282958). As to conditions: HepG2 PPRE cis-element reporter, Attagene transcription factor profiling; actives raise or lower the signal. The method in brief: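 After human HepG2 hepatoma cells were transiently transfected with cis-promoter reporter constructs, they were exposed to test chemicals for 24 hours. Reporter RNA was then reverse-transcribed, PCR-amplified, FAM-labeled, HpaI-digested and quantified by capillary electrophoresis.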

Assay [10] is described as follows: ATG_RORE_CIS: Attagene CIS-FACTORIAL HepG2 Assay for human RAR-related Orphan Receptor Element (RORE) (AID 2282959). The note with it: HepG2 Attagene cis-factorial RORE reporter, mRNA; actives raise or lower the signal. A digest of the protocol: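 Measured here: transcript induction of a cis-regulated reporter in HepG2 cells transiently transfected via FuGene 6. After 24 h, RNA was processed by RT-PCR and fluorescent capillary electrophoresis; DMSO defined baseline activity.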

Assay [11] is described as follows: ATG_Sox_CIS: Attagene CIS-FACTORIAL HepG2 Assay for human SRY-box transcription factor (SOX) (AID 2282960). As to conditions: HepG2 Attagene cis-factorial SOX reporter, mRNA; actives raise or lower the signal. A digest of the protocol: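 Using transiently transfected HepG2 cells, reporter transcription driven by cis elements was assessed 24 h after dosing. Signal was fluorescence of capillary-separated RT-PCR products, with DMSO defining baseline activity.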

Assay [12] addresses Transcription factor Sp1 (Homo sapiens) (UniProt P08047). Briefly: ATG_Sp1_CIS: Attagene CIS-FACTORIAL HepG2 Assay for human Specificity Protein 1 (Sp1) (AID 2282961). As to conditions: HepG2 Sp1 cis-reporter transcription, actives raise or lower the signal. A digest of the protocol:
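After transient transfection of HepG2 cells with cis-promoter reporter units and 24 h chemical treatment, reporter transcripts were quantified by RT-PCR and capillary electrophoresis fluorescence. Gain- and loss-of-signal fitted against DMSO.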

Assay [13] is described as follows: ATG_SREBP_CIS: Attagene CIS-FACTORIAL HepG2 Assay for human Sterol Regulatory Element Binding (SREBP) (AID 2282962). The note with it: HepG2 Attagene cis-factorial SREBP reporter, mRNA; actives raise or lower the signal. A digest of the protocol:
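Readout: fluorescent reporter-transcript peaks resolved by capillary electrophoresis after RT-PCR. Cells were human HepG2 carrying transfected cis-promoter reporter constructs, dosed for 24 h. Gain or loss of signal was fitted against DMSO controls.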

For assay [14], the target named is Signal transducer and activator of transcription 3 (Homo sapiens) (UniProt P40763). Description: ATG_STAT3_CIS: Attagene CIS-FACTORIAL HepG2 Assay for human Signal Transducer and Activator of Transcription 3 (STAT3) (AID 2282963). As to conditions: HepG2, Attagene cis-factorial STAT3 reporter transcription; actives raise or lower the signal. The method in brief: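 Uses human liver HepG2 transiently carrying cis-regulated reporter transcription units. Following 24 h dosing, reporter mRNA induction was detected by RT-PCR and capillary electrophoresis, analysed bidirectionally versus DMSO.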
Sequence of Signal transducer and activator of transcription 3 (Homo sapiens) (P40763 whole entry, looked up): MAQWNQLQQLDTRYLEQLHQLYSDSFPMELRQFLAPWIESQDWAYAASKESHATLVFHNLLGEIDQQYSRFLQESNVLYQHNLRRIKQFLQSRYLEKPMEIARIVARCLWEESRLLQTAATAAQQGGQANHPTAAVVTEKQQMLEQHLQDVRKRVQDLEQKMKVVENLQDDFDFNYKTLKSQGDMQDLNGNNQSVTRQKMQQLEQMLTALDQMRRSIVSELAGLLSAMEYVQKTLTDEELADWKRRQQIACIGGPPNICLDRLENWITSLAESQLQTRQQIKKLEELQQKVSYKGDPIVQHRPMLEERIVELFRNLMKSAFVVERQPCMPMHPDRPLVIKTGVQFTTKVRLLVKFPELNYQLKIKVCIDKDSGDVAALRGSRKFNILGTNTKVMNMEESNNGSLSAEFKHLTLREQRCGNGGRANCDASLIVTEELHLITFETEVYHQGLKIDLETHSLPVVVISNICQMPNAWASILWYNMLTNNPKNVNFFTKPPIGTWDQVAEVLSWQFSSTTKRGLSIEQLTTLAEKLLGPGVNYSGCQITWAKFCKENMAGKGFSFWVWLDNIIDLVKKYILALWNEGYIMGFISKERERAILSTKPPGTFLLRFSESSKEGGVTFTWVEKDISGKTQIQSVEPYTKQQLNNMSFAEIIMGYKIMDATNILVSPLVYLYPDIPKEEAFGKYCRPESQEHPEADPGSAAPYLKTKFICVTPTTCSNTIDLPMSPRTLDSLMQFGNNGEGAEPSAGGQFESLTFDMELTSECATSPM

A short description of assay [15]: ATG_PBREM_CIS: Attagene CIS-FACTORIAL HepG2 Assay for human Phenobarbital-responsive Enhancer Module (PBREM) (AID 2282955). As to conditions: HepG2 PBREM cis-reporter, Attagene multiplexed transcription; actives raise or lower the signal. The method in brief: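 Readout: reporter mRNA, fluorescent RT-PCR fragments separated by capillary electrophoresis. System: HepG2 transiently transfected with cis-regulated reporter units. Exposure: 24 h. Analysis: bidirectional, DMSO baseline.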

For assay [16], the target named is Paired box protein Pax-6 (Homo sapiens) (UniProt P26367). Description: ATG_Pax6_CIS: Attagene CIS-FACTORIAL HepG2 Assay for human Paired Box 6 (PAX6) (AID 2282956). As to conditions: HepG2 CIS-FACTORIAL PAX6 reporter transcription, RNA readout; actives raise or lower the signal. A digest of the protocol: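 Readout: reporter transcript fluorescence after RT-PCR and capillary electrophoresis. Cells: HepG2, transiently transfected with cis-regulated MRTUs. Exposure 24 h. Gain or loss of signal fitted bidirectionally relative to DMSO.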
Sequence of Paired box protein Pax-6 (Homo sapiens) (P26367 whole entry, looked up): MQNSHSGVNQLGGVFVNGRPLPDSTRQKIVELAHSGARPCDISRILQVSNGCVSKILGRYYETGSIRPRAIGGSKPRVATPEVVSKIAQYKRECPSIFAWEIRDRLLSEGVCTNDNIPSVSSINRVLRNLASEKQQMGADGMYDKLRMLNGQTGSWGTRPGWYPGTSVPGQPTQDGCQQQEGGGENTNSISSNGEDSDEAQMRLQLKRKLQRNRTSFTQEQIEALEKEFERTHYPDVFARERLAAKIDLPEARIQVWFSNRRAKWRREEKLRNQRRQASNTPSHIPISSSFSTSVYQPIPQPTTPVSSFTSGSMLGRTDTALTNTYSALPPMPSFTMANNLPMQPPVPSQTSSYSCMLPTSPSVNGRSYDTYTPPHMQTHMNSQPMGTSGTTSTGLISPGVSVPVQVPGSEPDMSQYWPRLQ

A short description of assay [17]: ATG_TA_CIS: Attagene CIS-FACTORIAL HepG2 Assay for human TA Basal Promoter (AID 2282964). As to conditions: HepG2 Attagene CIS-factorial TA basal promoter reporter; actives raise or lower the signal. A digest of the protocol:
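Background-control readout: TA basal promoter reporter mRNA, fitted in both directions relative to DMSO. Measured by RT-PCR and capillary electrophoresis 24 hours after treating HepG2 human liver cells transiently carrying multiplexed cis-regulated reporter constructs.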

Assay [18] can be described thus: ATG_M_06_CIS: Attagene CIS-FACTORIAL HepG2 Assay for M06 Transcription Factor (Internal Marker) (AID 2282950). As to conditions: HepG2 Attagene CIS-FACTORIAL M06 internal marker reporter; actives raise or lower the signal. The method in brief:
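Serves as a background control readout. Transfected HepG2 exposed to compounds for 24 h, then reporter transcripts quantified by fluorescent RT-PCR and capillary electrophoresis. Both directions fitted against DMSO baseline.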

Calls of active or inactive are those of the source. The calls were made as follows: active = hit-call score of the fitted dose curve at least 0.9, where 1 is the maximum; inactive = score below 0.9.

Sequence of Hypoxia-inducible factor 1-alpha (Homo sapiens) (Q16665 whole entry, looked up): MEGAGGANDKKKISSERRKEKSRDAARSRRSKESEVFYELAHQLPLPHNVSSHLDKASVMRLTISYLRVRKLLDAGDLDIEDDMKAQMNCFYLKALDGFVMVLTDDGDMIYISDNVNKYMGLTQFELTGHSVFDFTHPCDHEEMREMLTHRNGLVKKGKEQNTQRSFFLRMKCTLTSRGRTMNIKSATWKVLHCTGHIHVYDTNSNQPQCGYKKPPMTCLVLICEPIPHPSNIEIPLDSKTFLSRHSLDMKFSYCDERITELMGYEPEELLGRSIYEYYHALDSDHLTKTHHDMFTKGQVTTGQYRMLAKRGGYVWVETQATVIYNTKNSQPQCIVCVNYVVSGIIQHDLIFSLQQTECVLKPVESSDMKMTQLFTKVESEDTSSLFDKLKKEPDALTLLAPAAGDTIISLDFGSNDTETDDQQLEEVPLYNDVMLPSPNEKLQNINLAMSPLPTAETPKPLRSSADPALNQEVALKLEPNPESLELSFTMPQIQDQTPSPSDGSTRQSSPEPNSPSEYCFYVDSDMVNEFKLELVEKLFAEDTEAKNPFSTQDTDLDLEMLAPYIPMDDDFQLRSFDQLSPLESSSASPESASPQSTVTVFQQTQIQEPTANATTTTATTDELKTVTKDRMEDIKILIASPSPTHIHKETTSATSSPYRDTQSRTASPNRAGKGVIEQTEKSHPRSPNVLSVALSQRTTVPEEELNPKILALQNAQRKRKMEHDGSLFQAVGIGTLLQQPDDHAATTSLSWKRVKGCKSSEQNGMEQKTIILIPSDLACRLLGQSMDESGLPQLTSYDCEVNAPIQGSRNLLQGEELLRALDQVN
Sequence of Transcription factor Sp1 (Homo sapiens) (P08047 whole entry, looked up): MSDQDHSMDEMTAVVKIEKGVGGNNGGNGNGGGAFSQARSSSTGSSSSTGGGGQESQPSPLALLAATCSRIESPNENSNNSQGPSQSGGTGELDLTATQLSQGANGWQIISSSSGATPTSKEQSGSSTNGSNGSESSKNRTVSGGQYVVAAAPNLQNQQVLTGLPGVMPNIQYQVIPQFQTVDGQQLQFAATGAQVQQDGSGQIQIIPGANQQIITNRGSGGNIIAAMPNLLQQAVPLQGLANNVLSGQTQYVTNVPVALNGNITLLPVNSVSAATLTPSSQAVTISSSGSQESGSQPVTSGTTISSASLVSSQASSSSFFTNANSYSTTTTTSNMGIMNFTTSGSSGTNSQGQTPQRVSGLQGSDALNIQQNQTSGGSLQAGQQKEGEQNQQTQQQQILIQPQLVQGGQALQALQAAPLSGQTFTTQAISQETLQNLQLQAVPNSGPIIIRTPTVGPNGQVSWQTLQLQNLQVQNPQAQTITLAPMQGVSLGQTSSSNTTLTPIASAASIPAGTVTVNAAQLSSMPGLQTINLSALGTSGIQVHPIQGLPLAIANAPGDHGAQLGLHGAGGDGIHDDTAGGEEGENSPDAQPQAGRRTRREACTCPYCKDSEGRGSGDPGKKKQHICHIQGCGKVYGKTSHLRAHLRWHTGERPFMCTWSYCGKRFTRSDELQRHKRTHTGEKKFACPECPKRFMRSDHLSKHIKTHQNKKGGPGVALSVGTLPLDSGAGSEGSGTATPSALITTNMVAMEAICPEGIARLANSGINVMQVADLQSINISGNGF
Sequence of Hepatocyte nuclear factor 6 (Homo sapiens) (Q9UBC0 whole entry, looked up): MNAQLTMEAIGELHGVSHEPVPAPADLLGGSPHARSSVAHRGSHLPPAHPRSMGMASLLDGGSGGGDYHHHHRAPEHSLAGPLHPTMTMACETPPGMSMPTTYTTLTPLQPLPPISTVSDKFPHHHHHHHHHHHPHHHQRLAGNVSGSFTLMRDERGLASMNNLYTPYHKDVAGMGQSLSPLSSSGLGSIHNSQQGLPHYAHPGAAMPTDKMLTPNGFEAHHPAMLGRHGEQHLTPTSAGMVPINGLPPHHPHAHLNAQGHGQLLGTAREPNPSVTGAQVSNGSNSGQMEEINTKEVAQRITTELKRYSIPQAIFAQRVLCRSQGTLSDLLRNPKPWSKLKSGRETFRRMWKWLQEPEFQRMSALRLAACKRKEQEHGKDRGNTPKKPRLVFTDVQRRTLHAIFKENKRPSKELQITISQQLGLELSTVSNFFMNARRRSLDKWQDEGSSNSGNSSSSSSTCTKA
Sequence of Heat shock factor protein 1 (Homo sapiens) (Q00613 whole entry, looked up): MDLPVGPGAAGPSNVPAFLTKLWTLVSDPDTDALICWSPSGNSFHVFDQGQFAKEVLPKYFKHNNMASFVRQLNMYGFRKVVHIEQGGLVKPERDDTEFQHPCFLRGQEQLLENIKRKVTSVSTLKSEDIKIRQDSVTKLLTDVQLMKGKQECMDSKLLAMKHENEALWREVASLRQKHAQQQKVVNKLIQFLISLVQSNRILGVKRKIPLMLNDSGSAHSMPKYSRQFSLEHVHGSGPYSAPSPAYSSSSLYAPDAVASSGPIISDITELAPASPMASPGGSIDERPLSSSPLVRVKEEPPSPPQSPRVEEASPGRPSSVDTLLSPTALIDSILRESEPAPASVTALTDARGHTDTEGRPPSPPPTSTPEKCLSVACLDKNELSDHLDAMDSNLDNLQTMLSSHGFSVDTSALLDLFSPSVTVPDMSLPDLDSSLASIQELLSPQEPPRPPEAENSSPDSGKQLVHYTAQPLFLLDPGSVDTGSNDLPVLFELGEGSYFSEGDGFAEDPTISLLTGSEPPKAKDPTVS

Turning to `CCCCCCCCCCCC(=O)OCC`, the outcome in [1], in assay [2], in [3], in assay [4], in [5] and in [6] was inactive. Also, the call in [7], in assay [8], in [9], in assay [10], in [11] and in assay [12] was inactive. In addition, the molecule was called inactive in [13] and in [14].

By AC50 is commonly meant the concentration giving half of the maximal activity seen. As to `C=CC(=O)OCCCCCCCC(C)C`, the molecule was called inactive in assay [1], in assay [2], in assay [3], in assay [5], in assay [6] and in assay [7]. Moreover, the result in [15], in [16], in assay [11], in assay [12], in [13] and in assay [14] was inactive. Moreover, the call in assay [17] was inactive. The AC50 was 71.8 µM (active) in [4], 7.99 µM (active) in assay [8], 71.1 µM (active) in assay [9] and 100 µM (active) in [10].

For the molecule `CCCCOC(=O)CCC(C)=O`, the call in assay [1], in assay [2], in [3], in [4], in assay [5] and in [6] was inactive. The molecule was classed as inactive in assay [7], in assay [15], in assay [16], in assay [8], in assay [9] and in [10]. For the same molecule, the molecule was classed as inactive in assay [11], in assay [12], in [13] and in assay [14].

In the case of `C=C(C)[C@@H]1CC=C(C)CC1`, the call in assay [1], in assay [2], in assay [3], in assay [18], in assay [4] and in assay [5] was inactive. The result in [6], in assay [7], in assay [15], in assay [16], in assay [8] and in assay [11] was inactive. For the same molecule, the outcome in assay [12], in [13], in assay [14] and in assay [17] was inactive.

On to `O=C(C=Cc1ccccc1)OCCc1ccccc1`, for which the call in assay [1], in [3], in assay [18], in assay [5], in assay [6] and in [15] was inactive. For the same molecule, the call in assay [16], in assay [11], in [12] and in assay [14] was inactive. Besides, the AC50 is 77.6 µM (active) in [2], 40.4 µM (active) in assay [7], 12.8 µM (active) in assay [8] and 53.9 µM (active) in assay [17].

As to `Oc1ccc(/C=C/c2cc(O)cc(O)c2)cc1`, the molecule was called inactive in assay [1], in assay [3], in [18], in assay [5], in assay [6] and in [7]. For the same molecule, the call in [8], in [10], in assay [11], in [12] and in assay [14] was inactive. The AC50 is 100 µM (active) in [2]; 100 µM (active) in assay [15]; 100 µM (active) in assay [9]; 26.9 µM (active) in assay [13]; 137 µM (active) in assay [17].

Consider `CCOC(=O)c1ccc(C)cc1`, for which the molecule was called inactive in [1], in [2], in [3], in assay [18], in assay [4] and in assay [5]. Also, the result in [15], in [16], in assay [10], in assay [11], in assay [12] and in assay [13] was inactive. Besides, the result in [14] and in assay [17] was inactive. Also, the AC50 in [8] is 56.8 µM (active).
